Reference: PMC4336329 (PLoS ONE, 2015)
Out of some 310,000 compounds screened, about 14,000 (4.5%) showed an effect of 50% or more. Effects have a minus sign here. What follows is part of a selection rich in strong results, with near analogues and random picks from the rest.

Target: human ether-à-go-go-related gene (hERG) potassium channel (human, UniProt Q12809)
Assay: primary screen, population patch clamp on CHO cells stably expressing hERG; higher = less effect of the substance
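Also: peak tail current of the secondary pulse compared with the same well before compound.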

Sequence of human ether-à-go-go-related gene (hERG) potassium channel (Q12809 whole entry, looked up): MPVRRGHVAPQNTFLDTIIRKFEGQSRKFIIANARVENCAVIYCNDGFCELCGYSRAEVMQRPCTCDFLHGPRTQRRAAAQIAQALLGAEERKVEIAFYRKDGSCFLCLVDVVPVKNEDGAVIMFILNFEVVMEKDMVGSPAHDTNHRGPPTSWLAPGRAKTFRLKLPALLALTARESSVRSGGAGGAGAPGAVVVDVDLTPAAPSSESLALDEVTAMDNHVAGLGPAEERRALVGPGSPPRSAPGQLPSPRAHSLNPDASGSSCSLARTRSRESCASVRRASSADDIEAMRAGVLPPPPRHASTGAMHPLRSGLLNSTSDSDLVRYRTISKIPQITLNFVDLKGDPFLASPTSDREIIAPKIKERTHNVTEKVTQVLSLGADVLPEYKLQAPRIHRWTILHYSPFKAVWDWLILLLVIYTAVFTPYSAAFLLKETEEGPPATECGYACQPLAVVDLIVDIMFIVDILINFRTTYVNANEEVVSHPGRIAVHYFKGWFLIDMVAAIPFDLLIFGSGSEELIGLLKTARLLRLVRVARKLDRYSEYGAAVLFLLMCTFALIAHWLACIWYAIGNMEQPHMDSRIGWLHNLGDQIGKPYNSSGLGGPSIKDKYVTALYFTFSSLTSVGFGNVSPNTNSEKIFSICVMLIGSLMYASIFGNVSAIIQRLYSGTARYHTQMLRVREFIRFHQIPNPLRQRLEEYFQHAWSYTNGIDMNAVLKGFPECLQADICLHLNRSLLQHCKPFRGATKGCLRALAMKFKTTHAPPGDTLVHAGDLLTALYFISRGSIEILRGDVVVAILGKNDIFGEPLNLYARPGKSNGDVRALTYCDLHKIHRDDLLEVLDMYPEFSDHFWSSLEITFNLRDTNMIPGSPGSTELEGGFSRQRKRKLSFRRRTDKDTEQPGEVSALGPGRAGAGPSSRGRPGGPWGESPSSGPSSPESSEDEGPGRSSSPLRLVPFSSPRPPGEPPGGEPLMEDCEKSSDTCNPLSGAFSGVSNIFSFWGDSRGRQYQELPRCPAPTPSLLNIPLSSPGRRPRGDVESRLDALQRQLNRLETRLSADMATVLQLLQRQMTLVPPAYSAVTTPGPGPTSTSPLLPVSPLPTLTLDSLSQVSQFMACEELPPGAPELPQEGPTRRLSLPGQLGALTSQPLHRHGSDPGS

| Compound | hERG current change (%, negative = inhibition) at 10uM |
| --- | --- |
| COc1ccc(CNS(=O)(=O)c2cc(Br)cc3c2N(C(C)=O)C(C)C3)cc1 (stereo not drawn) | -40.9% |
| CCOc1cc(CNCCN2CCOCC2)ccc1OCc1ccccc1Cl.Cl | -41.8% |
| O=C(c1ccc2c(=O)n3c(nc2c1)CCCCC3)N1CCN(c2ccc([N+](=O)[O-])cc2)CC1 | -73% |
| O=C(c1cccc([N+](=O)[O-])c1)N1CCN(c2ccc(Cl)cc2)CC1 | -41.1% |
| CC1CCC2(CC1)NC(=O)N(Cc1cccc(C(F)(F)F)c1)C2=O (stereo not drawn) | 12.9% |
| COc1ccc(/C=C/CN2CCN(Cc3cccc(OC)c3)C(CCO)C2)cc1 (stereo not drawn) | -51.9% |
| Cc1ccc(CNCc2ccc3c(c2)OCO3)cc1 | -0.503% |
| COc1ccc(C(CC(=O)O)c2ccc3c(c2)OCO3)cc1 (stereo not drawn) | 14.7% |
| O=C(NCc1cccs1)c1ccccc1F | -3.47% |
| Cc1ccc(NC(=O)CSCC(=O)N2c3ccccc3CCc3ccccc32)cc1 | 7.66% |
| COc1cc(/C=C/C(=O)Nc2ccc(C)cc2)cc(OC)c1OC | -2.49% |
| CCN(CCCNC(=O)c1nn(C)c2c1CS(=O)(=O)c1ccccc1-2)Cc1ccccc1 | -60.3% |
| CCCCN1C(=O)C(NC(=O)C2CC2)(C(F)(F)F)C2=C1CC(C)(C)CC2=O (stereo not drawn) | 10.9% |
| COc1ccc(C(=O)NC2CCN(CC(=O)Nc3c(C)cccc3C)CC2)cc1OC | 18.7% |
| CCCCNC(=S)NC(=O)c1ccc(Cl)cc1Cl | 22.7% |
| O=C(CCc1nc(-c2ccc(Cl)cc2)no1)NCc1ccccc1CN1CCOCC1 | -65.5% |
| CCCn1ncc(CN2CCN(CCc3ccccc3)C(CCO)C2)c1C (stereo not drawn) | -46.9% |
| Cc1cccc(OCC(=O)Nc2ccc3c(c2)nc(CCN2CCN(C)CC2)n3C)c1 | -37.1% |
| COc1ccccc1C(CNC(=O)c1cccc(NS(=O)(=O)c2ccc(C)c(F)c2)c1)N(C)C (stereo not drawn) | -42.5% |
| CN1CCN(c2ccccc2NC(=O)c2cccs2)CC1 | -47.5% |
| COC(=O)CSc1nnc(-c2ccc(NS(=O)(=O)c3ccccc3)cc2)o1 | 9.9% |
| COc1ccccc1N1CCN(Cc2ccc(OC)c3ccccc23)CC1 | -5.46% |

| Compound | hERG current change (%, negative = inhibition) at 10uM |
| --- | --- |
| CCCNS(=O)(=O)c1ccc(OCC(=O)N2CCN(Cc3ccc4c(c3)OCO4)CC2)cc1 | -32% |
| O=C(c1cc(S(=O)(=O)N2CCOCC2)ccc1Cl)N1CCC(Cc2ccccc2)CC1 | -15.9% |
| COc1ccc(NC(=O)c2cccc(Cn3cc(Br)c([N+](=O)[O-])n3)c2)c(C)c1 | -72% |
| CCn1cc(C(=O)O)c(=O)c2cc(F)c(N3CCN(C(=S)NC(=O)c4ccccc4)CC3)cc21 | 13.7% |
| CCSC(=O)NC12CC3CC(CC(C3)C1)C2 | 6.27% |
| Cc1cccc(C2N(c3ccc(F)cc3)C(=O)C3CCCN32)c1 (stereo not drawn) | -12.3% |
| CCCCCn1nc(C(=O)N(CC(C)C)c2c(N)n(CCCC)c(=O)[nH]c2=O)c2ccccc2c1=O | -76.6% |
| CC(C)CCNC(=O)C(c1ccco1)N(Cc1ccc(F)cc1)C(=O)c1snc(C(N)=O)c1N (stereo not drawn) | -22.4% |
| Cc1c(Cl)cccc1NC(=S)NCc1ccco1 | 4.12% |
| CCOC(=O)c1c(NC(=O)C(C)NCc2ccco2)sc2c1CCC(C)C2.O=C(O)C(=O)O (stereo not drawn) | -4.23% |
| Cc1cccc(C(=O)NC2CCN(CC(=O)Nc3ccccc3Cl)CC2)c1 | -49% |
| COc1ccc(Nc2nc(-c3ccccc3F)nc3ccccc23)cc1OC | 0.695% |
| C/C(=N\NC(=S)NCc1ccccc1)c1ccc(Br)cc1 | 22.8% |
| CSc1ccccc1NC(=O)CN(C)C(=O)c1ccc2c(c1)OCCO2 | 5.66% |
| Cc1c(C(=O)O)cccc1-c1ccc(/C=N/Nc2ccc(Br)cc2)o1 | 30.2% |
| CCSc1nnc(COc2ccccc2)n1CC | 6.43% |
| O=C(Nc1ccc(Cl)cc1)NC1CCCC1Cc1ccco1 (stereo not drawn) | -15.3% |
| COC(=O)C1CCN(C(=O)Cc2ccc(OC)c(OC)c2)CC1 | 0.292% |
| C/C(CC(=O)NCc1ccco1)=N\NC(=O)COc1ccc(Cl)cc1Cl | -65.6% |
| CC1CN(CCc2ccccc2)c2nc3c(c(=O)[nH]c(=O)n3C)n2C1 (stereo not drawn) | -35.9% |
| Cc1cccc(N2CCN(C(=O)CCS(=O)(=O)c3ccc4c(c3)oc(=O)n4C)CC2)c1C | -51.2% |
| CNC(C)Cc1ccccc1Sc1ccc(O)cc1.Cl (stereo not drawn) | -66.7% |

| Compound | hERG current change (%, negative = inhibition) at 10uM |
| --- | --- |
| CCN1CCN(C(=O)/C=C/c2ccc(C)cc2)CC1 | -23.1% |
| O=C(CN(Cc1ccc(F)cc1)C(=O)CCC(=O)Nc1nccs1)NCc1ccc(F)cc1 | -50.5% |
| O=C(Nc1scc(-c2ccccc2)c1C(=O)O)c1ccco1 | -0.991% |
| Cc1ccc(NC(=O)c2ccc(-n3cncn3)c([N+](=O)[O-])c2)cc1 | -17.9% |
| O=C(NC1CCN(C(=S)Nc2ccccc2Cl)CC1)C1CCCCC1 | 14% |
| CC(=O)N1CCN(C2=NC(=O)/C(=C\c3cccs3)S2)CC1 | -37.1% |
| Cc1cccc2c(=O)oc(-c3ccccc3Cl)nc12 | 14.2% |
| Cc1nn(Cc2ccccc2Cl)c2sc(C(=O)NCCCn3ccnc3)cc12 | -82.6% |
| CCOC(=O)N1CCC(c2cc(=O)n3[nH]cc(C(=O)OC)c3n2)CC1 | 9.34% |
| COc1ccc(CN2CCN(Cc3ccon3)CC2CCO)c(C)c1C (stereo not drawn) | -37.3% |
| Cn1c(CCN2CCCCC2)nc2cc(NC(=O)COc3ccccc3)ccc21 | -78% |
| CC(=O)CCc1ccc(Oc2nc(-c3cccnc3)nc3ccccc23)cc1 | 5.75% |
| C1CCC(n2nnnc2CN2CCCC2)CC1 | -1.31% |
| Cn1c(=O)c2c(nc(NCc3ccco3)n2CC(O)COc2ccccc2)n(C)c1=O (stereo not drawn) | -25.9% |
| COc1ccc(S(=O)(=O)NCC(c2cccnc2)N2CCN(Cc3ccccc3)CC2)cc1 (stereo not drawn) | -58.5% |
| COc1ccc2c(c1)C(=O)N(c1ccc(C)cc1C)C(=O)C2 | 7.6% |
| COc1ccccc1NC(=O)C1CCCCN1S(=O)(=O)c1ccc(F)cc1 (stereo not drawn) | -27.9% |
| O=C(/C=C/c1cccnc1)c1ccc([N+](=O)[O-])cc1 | -42.3% |
| CCN1CCCC1CNC(=O)CSc1cc(=O)n(C)c2cc(Cl)ccc12 (stereo not drawn) | -32.7% |
| CCOc1cc(C(=S)N2CCOCC2)ccc1OS(=O)(=O)c1ccccc1[N+](=O)[O-] | 8.98% |
| O=C(NCc1ccc(F)cc1)N1CCN(C(=O)c2ccccc2)CC1 | -13.5% |
| CCCCCc1cc(=O)oc2c(C(CCN3CCCC(C)C3)c3ccc(N(C)C)cc3)c(OC)cc(OC)c12 (stereo not drawn) | 6.65% |

| Compound | hERG current change (%, negative = inhibition) at 10uM |
| --- | --- |
| CCOCC(=O)Nc1nnc(SCCOC)s1 | -0.419% |
| Cc1ccc(NC(=O)[C@H](Cc2c[nH]c3ccccc23)NC(=O)[C@@H]2Cc3ccccc3CN2)c(C)c1 | -30.1% |
| COc1ccc(CNCCc2c[nH]c3ccccc23)c(OC)c1C.O=C(O)C(=O)O | -60.3% |
| Cc1cccc(NS(=O)(=O)c2c(C(=O)N3CCCC3)c(C)n(C)c2C)c1 | 18.1% |
| CC(C)C[C@@H](CO)N1CCN(C)CCC1=O | -4.26% |
| N#CC1(NC(=O)COc2ccc3oc4ccccc4c3c2)CCCCC1 | 12.1% |
| CCOc1cc(-c2cc(N)n[nH]2)cc(OCC)c1OCC | 14.6% |
| CCn1c(SCC(=O)Nc2ncc(C(F)(F)F)cc2Cl)nnc1-c1cccc(C)c1 | -69.9% |
| COc1ccc(/C=N/NC(=O)CCN2CCCCC2c2cccnc2)cc1Cn1cc([N+](=O)[O-])cn1 (stereo not drawn) | -30.7% |
| O=C(COC(=O)C1CCN(S(=O)(=O)c2ccccc2C(F)(F)F)CC1)NCc1ccc(F)cc1 | -8.33% |
| COc1ccc2[nH]c3c(c2c1)CCN1C(=O)N([C@@H](C)C(=O)NCc2ccco2)C(=O)[C@]31C | -53.8% |
| Cc1sc2ccccc2[n+]1CC(=O)c1ccccc1.[Br-] | 18.7% |
| COc1ccc(C2c3c(ncn(CCCO)c3=N)Oc3ccc4ccccc4c32)cc1OC (stereo not drawn) | -28.8% |
| O=C(CCC1CCCN(c2ncccn2)C1)N1CCN(c2ccccn2)CC1 (stereo not drawn) | -23% |
| NCCSc1c(-c2ccccc2)[nH]c2ccccc12 | -12.1% |
| CCOc1cc(/C=N/O)cc(Br)c1OCC(=O)NCc1ccccc1 | 1.7% |
| COc1cccc(NC(=S)NCCCN2CCOCC2)c1 | 16.7% |
| COc1cccc(OC)c1C(=O)N1CCN(Cc2ccc3c(c2)OCO3)CC1 | -12% |
| CCCn1nc2cc(C(=O)NCc3ccc(OC(F)(F)F)cc3)ccc2c1OCC | 14.3% |
| Cc1ccc(NC(=O)c2ccc(Cl)c(N3C(=O)C=CC3=O)c2)cc1 | -0.826% |
| CNC(=O)c1ccc(NC(=O)/C=C/c2cccc(F)c2)cc1 | -18.3% |
